According to the supplement of paper PMC11732987, “Enantioselective OTUD7B fragment discovery through chemoproteomics screening and high-throughput optimisation” (Communications Chemistry, 2025):

Columns and labels:
Test in all cases: log2 ratio of Biotin-Ahx-Ub-VS probe labelling (fragment/DMSO); higher = less target engagement (more negative = stronger competition), active = hit call of the paper (q ≤ 0.05, log2 ratio ≤ -1)
Conditions in all cases: compound concentration: 200 uM; treatment time: 3 h
USP19 = molecular target: T1, USP19 (UniProt O94966)
T1 sequence (whole entry): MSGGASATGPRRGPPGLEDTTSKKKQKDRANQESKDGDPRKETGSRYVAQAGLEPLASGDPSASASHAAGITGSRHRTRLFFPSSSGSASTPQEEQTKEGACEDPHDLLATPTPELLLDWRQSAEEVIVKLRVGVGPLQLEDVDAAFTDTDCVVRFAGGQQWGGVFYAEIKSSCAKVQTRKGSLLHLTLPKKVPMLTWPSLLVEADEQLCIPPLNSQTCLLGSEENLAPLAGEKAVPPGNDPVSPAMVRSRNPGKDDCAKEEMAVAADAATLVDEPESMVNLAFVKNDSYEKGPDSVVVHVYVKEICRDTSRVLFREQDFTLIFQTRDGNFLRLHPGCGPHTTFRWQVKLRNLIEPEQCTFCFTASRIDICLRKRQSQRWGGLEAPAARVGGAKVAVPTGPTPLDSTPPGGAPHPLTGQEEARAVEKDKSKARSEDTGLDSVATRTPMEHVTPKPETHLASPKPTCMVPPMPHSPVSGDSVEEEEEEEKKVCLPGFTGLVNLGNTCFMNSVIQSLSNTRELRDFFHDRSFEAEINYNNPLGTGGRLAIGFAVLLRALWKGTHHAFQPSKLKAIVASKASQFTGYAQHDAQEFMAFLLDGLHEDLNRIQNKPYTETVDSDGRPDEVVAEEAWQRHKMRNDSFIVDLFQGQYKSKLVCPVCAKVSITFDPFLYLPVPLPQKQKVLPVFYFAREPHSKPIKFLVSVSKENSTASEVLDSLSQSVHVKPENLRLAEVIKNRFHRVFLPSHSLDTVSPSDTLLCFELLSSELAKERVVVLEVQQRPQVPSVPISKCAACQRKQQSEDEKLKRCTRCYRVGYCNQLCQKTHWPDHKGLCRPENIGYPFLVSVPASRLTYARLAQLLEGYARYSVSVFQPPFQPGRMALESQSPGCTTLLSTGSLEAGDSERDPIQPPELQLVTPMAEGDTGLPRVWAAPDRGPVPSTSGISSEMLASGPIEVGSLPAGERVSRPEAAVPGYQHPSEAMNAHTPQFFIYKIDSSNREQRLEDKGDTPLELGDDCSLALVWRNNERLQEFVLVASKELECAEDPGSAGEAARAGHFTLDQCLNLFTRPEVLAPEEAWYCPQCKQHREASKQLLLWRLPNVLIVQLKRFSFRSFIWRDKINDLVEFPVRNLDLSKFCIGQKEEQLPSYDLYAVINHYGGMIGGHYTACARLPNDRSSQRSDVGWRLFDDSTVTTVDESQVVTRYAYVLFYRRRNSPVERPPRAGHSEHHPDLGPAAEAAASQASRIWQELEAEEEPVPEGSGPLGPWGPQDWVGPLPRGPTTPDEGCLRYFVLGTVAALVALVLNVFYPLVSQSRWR
Method in brief: (§1)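 Labelled DUBs from HEK293T lysate were NeutrAvidin-enriched, digested with LysC and trypsin, and run by diaPASEF LC-MS/MS. Before that, each 495 µg sample in Tris/CHAPS/IGEPAL buffer with protease inhibitors was treated in triplicate with fragment at 200 µM or vehicle for 3 h, then with Biotin-Ahx-Ub-VS at 0.5 µM final for 1 h. Values are average log2 ratios of fragment over vehicle by unpaired t-test, based on global-median-normalised Spectronaut label-free quantities from proteins with ≥2 unique peptides.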

USP22 = molecular target: T2, USP22 (UniProt Q9UPT9)
T2 sequence (whole entry): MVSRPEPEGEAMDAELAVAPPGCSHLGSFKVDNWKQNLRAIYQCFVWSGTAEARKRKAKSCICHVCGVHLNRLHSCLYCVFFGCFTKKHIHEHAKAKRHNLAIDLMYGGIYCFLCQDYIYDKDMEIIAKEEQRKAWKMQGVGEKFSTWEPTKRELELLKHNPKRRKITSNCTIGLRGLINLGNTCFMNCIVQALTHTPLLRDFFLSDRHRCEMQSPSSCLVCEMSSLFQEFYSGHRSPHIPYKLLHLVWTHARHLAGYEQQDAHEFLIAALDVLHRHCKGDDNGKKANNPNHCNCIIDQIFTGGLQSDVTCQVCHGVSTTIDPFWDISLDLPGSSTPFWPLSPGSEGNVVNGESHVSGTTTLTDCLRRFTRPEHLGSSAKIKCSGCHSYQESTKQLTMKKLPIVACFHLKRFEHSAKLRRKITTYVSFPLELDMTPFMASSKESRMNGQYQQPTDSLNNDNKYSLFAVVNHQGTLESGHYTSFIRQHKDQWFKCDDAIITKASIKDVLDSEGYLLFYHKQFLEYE
Method in brief: as §1

USP24 = USP24 (UniProt Q9UPU5)
Method in brief: as §1

USP25 = molecular target: T3, USP25 (UniProt Q9UHP3)
T3 sequence (whole entry): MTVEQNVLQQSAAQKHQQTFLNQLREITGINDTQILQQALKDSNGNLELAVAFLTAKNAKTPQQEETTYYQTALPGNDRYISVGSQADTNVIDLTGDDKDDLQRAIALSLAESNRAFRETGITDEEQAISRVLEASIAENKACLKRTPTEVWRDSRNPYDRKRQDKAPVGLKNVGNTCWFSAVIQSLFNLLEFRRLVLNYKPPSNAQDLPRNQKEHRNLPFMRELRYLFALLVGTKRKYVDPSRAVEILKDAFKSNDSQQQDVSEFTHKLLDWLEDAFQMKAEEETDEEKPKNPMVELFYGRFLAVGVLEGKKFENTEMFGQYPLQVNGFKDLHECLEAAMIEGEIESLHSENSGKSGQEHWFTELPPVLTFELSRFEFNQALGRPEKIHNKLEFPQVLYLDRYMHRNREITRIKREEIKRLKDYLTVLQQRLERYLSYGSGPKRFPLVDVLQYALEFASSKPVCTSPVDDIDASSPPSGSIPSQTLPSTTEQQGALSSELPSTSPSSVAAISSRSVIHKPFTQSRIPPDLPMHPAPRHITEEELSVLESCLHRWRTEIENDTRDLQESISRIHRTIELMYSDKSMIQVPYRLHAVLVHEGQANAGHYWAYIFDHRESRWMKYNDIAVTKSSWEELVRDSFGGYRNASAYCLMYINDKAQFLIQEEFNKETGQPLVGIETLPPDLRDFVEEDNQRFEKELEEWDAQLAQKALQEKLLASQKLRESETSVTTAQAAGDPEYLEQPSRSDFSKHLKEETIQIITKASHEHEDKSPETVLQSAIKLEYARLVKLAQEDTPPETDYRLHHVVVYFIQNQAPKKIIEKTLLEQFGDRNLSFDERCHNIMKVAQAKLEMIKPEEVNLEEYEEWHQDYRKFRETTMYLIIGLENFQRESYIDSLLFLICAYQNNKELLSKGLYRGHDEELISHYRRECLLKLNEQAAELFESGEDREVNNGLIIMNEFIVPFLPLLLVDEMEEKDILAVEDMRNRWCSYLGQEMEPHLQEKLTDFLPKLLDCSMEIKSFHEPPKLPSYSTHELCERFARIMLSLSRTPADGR
Method in brief: as §1

USP28 = molecular target: T4, USP28 (UniProt Q96RU2)
T4 sequence (whole entry): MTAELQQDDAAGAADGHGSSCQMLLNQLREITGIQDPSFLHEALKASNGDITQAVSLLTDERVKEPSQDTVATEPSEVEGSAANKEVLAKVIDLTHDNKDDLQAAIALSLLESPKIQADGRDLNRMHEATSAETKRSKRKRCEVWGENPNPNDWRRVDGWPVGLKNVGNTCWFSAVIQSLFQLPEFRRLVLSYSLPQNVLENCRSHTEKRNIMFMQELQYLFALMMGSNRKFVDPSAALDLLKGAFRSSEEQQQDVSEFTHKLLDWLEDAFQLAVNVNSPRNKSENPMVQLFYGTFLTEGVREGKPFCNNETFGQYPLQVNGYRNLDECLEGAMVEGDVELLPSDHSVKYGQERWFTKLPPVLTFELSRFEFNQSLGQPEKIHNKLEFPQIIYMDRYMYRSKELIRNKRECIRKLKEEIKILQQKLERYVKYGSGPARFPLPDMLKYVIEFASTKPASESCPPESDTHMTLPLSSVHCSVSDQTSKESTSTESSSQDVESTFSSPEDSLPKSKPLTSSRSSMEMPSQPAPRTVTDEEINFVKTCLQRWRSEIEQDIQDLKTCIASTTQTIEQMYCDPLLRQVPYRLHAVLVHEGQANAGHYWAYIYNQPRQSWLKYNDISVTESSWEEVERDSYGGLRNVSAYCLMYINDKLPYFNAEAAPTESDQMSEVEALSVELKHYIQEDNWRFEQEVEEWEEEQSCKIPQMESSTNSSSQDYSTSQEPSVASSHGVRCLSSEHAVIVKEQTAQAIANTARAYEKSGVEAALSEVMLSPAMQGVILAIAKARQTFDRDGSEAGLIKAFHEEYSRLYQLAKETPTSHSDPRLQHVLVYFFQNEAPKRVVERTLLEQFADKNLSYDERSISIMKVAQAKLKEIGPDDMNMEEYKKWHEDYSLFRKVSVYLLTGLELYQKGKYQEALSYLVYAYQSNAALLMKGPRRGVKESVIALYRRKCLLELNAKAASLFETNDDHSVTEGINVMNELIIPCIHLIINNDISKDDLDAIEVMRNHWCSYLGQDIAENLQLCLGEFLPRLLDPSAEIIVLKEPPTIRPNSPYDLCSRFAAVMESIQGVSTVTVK
Method in brief: as §1

Measured: log2 ratio of Biotin-Ahx-Ub-VS probe labelling

Sequence of USP24 (Q9UPU5 whole entry): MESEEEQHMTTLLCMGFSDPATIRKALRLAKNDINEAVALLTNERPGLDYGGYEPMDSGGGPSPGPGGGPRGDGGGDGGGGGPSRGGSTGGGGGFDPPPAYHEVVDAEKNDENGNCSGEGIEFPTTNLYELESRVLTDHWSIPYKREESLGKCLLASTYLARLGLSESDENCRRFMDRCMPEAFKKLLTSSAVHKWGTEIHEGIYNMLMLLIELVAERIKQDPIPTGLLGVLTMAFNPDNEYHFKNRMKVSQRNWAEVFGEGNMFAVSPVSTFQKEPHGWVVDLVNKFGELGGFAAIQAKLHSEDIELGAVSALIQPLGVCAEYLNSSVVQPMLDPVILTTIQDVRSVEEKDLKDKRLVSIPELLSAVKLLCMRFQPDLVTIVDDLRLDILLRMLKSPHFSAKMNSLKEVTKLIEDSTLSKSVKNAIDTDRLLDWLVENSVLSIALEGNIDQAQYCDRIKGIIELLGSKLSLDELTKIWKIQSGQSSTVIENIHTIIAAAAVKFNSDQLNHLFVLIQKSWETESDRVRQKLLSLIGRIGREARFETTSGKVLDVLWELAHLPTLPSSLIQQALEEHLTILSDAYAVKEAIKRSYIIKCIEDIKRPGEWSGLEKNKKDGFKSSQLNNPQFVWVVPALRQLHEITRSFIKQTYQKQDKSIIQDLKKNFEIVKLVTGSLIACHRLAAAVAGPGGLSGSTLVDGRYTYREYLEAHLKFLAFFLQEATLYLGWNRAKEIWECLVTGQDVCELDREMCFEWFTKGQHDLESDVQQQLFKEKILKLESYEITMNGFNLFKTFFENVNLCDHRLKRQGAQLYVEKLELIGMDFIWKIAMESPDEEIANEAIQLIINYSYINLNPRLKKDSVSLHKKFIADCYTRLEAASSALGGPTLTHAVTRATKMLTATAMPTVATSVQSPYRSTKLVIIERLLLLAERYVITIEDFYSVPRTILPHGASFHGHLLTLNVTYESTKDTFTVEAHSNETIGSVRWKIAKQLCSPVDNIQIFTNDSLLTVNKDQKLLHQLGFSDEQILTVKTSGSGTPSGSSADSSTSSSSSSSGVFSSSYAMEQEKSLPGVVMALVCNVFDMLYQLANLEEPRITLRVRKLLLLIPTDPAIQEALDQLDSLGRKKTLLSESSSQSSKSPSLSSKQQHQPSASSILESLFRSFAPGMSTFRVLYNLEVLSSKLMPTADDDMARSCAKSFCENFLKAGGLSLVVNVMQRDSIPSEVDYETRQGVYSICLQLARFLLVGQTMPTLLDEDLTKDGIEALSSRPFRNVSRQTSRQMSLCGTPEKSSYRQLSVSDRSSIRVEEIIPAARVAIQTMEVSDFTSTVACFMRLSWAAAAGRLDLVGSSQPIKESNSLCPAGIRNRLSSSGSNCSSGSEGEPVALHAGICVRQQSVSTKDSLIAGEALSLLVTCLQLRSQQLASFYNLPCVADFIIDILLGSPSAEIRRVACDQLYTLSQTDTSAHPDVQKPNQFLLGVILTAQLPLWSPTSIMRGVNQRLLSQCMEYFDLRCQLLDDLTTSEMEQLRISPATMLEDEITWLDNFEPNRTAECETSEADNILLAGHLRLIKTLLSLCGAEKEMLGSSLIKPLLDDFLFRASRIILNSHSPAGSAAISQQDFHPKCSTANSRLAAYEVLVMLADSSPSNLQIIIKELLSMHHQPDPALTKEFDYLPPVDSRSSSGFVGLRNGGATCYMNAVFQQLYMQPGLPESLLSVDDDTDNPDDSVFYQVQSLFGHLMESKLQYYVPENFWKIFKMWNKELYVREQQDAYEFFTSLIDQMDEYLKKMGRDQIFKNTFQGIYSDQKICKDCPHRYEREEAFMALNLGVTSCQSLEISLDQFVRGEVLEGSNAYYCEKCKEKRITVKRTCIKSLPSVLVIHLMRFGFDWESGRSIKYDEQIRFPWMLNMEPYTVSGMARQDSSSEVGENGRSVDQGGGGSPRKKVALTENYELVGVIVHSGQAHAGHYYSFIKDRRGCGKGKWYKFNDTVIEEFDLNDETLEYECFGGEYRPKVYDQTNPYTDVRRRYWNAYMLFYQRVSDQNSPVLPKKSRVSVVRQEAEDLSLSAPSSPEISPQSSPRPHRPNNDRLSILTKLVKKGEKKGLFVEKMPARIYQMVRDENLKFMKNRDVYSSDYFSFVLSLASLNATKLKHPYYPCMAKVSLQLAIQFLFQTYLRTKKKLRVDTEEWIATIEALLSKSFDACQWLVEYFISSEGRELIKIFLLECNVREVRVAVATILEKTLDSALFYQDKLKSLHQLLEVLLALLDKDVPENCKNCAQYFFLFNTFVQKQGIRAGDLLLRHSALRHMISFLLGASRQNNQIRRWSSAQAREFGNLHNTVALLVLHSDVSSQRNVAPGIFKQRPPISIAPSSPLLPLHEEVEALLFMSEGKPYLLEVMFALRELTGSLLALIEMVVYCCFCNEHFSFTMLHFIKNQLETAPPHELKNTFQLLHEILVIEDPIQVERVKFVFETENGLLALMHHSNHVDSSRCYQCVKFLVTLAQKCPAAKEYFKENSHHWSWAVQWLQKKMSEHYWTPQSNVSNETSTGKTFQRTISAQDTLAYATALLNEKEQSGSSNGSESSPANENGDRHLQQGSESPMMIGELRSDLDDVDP

CC(=O)C1CCCCN1C(=O)CCl (stereo not given)
inactive: USP19 -0.14 | USP22 0.0806 | USP24 0.0726 | USP25 0.106 | USP28 -0.2
